# Test results published in PubChem BioAssay.
# Active and inactive are the calls of the source. Rule as the data show it, unless noted: active = inhibition above about 80%; inactive = the rest.
# What was measured:
# [1] = viability rescue of complex I mutant cybrids, primary screen, cell-based, galactose medium, ATP luminescence (AID 1645843;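 active = z-score of at least 1.8 in each of two replicates, scored against plate mean and spread of sample wells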;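 also: positive z means more ATP and so rescue of galactose-driven cybrid death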); conditions: complex I mutant cybrid cells, 72 h, stronger effect = higher value
# [2] = LFS_MB_P medulloblastoma growth inhibition, cell-based, chromothripsis tumors, cisplatin or BGB combos (AID 1671449); conditions: LFS_MB_P medulloblastoma cells;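 also: cells exposed for 96 hours; 0% = vehicle DMSO and 100% = killing by high DMSO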
# [3] = HDN33 neuroblastoma growth inhibition, cell-based, chromothripsis tumors, cisplatin or BGB combos (AID 1671450); conditions: HDN33 neuroblastoma cells, stronger effect = higher value;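 also: cells exposed to compound for four days; 0% = vehicle DMSO and 100% = cell killing by high DMSO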
# [4] = ICB984 medulloblastoma cell growth inhibition, synergistic combos for chromothripsis tumors, cisplatin or BGB combos (AID 1671451; call rule not given here;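 also: cells exposed for 96 hours before readout; 0% = vehicle DMSO and 100% = killing by high DMSO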); conditions: ICB984 medulloblastoma cells, drug combinations, stronger effect = higher value
# [5] = LFS_MB_1R medulloblastoma cell growth inhibition, synergistic combos for chromothripsis tumors, cisplatin or BGB combos (AID 1671452); conditions: LFS_MB_1R medulloblastoma cells, stronger effect = higher value;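 also: cells exposed for 96 hours before readout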
# [6] = HTB85 osteosarcoma cell growth inhibition, synergistic combos for chromothripsis tumors, BGB or cisplatin IC20 combos (AID 1671453); conditions: HTB85 osteosarcoma cells, drug combinations, stronger effect = higher value;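 also: cells exposed for 96 hours before readout; 0% = vehicle DMSO and 100% = high DMSO killing control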
# [7] = CRL2098 osteosarcoma cell growth inhibition, synergistic combos for chromothripsis tumors, BGB or cisplatin IC20 combos (AID 1671454); conditions: CRL2098 osteosarcoma cells, drug combinations, stronger effect = higher value;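 also: cells exposed for 96 h before readout; 0% = vehicle DMSO and 100% = killing by high DMSO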
# [8] = HD-MB03 medulloblastoma cell growth inhibition, synergistic combos for chromothripsis tumors, BGB or cisplatin IC20 combos (AID 1671455; in the data active = inhibition above about 83%;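 also: 0% = vehicle DMSO and 100% = high DMSO as cytotoxic control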); conditions: HD-MB03 medulloblastoma cells, stronger effect = higher value
# [9] = UWB1.289 ovarian carcinoma cell growth inhibition, synergistic combos for chromothripsis tumors, BGB or cisplatin combos (AID 1671456); conditions: UWB1.289 ovarian carcinoma cells, stronger effect = higher value;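 also: cells exposed to compound for four days; 0% = vehicle DMSO and 100% = killing by high DMSO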
# [10] = LFS_MB_2R medulloblastoma cell growth inhibition, synergistic combos for chromothripsis tumors, cisplatin combos (AID 1671457); conditions: LFS_MB_2R medulloblastoma cells, stronger effect = higher value;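 also: cells exposed to compound for four days before readout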
# [11] = MDA-MB-436 breast carcinoma cell growth inhibition, synergistic combos for chromothripsis tumors, BGB or cisplatin combos (AID 1671458; call rule not given here;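 also: cells exposed for 96 hours; 0% = vehicle DMSO and 100% = killing by high DMSO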); conditions: MDA-MB-436 breast carcinoma growth inhibition, drug combinations, stronger effect = higher value
# [12] = UWB1.289_BRCA1 ovarian cancer growth, cell-based, BGB or cisplatin combinations (AID 1671459); conditions: UWB1.289 BRCA1 ovarian carcinoma, drug combinations, stronger effect = higher value
# [13] = human astrocyte viability loss, single and combined drugs, cytotoxicity control for chromothriptic childhood tumor combination screen, cell-based, BGB or cisplatin IC20 combos (AID 1671460); conditions: Human astrocytes, drug combinations, stronger effect = higher value;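 also: cells exposed to compounds for 96 hours before viability readout; 0% = vehicle and 100% = killing control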
# [14] = growth inhibition of BT084 medulloblastoma cells, cell-based, ICGC_MB145, cisplatin and BGB IC40 combos (AID 1671461); conditions: drug combinations, stronger effect = higher value;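 also: cells exposed to drugs for 96 hours; 0% = vehicle DMSO and 100% = high DMSO full killing control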
# [15] = growth inhibition of RCMB18 medulloblastoma cells, cell-based, cisplatin and BGB IC40 combos (AID 1671462); conditions: stronger effect = higher value;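 also: cells exposed to compound for four days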
# [16] = growth inhibition of CRL1545 osteosarcoma cells, cell-based, cisplatin and BGB IC20 combos (AID 1671464); conditions: stronger effect = higher value;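 also: cells exposed to compound for 96 hours before readout; 0% = vehicle DMSO and 100% = high DMSO killing control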
# [17] = measured here: combination with BGB IC40, at 0.05 µM
# [18] = measured here: with BGB IC20 combination, at 0.5 µM
# [19] = measured here: with cisplatin IC20 combination, at 0.5 µM
# [20] = measured here: combination with cisplatin, at 0.5 µM
# [21] = measured here: combination with cisplatin, at 5 µM
compound,measurement,setting,value
Cc1nsc(NC(=O)N2CCCCC2c2cccc(F)c2)n1 (stereo unspecified),z-score,[1],-0.55 (inactive)
CC(C)OC(=O)[C@H](C)NP(=O)(OC[C@H]1O[C@@H](n2ccc(=O)[nH]c2=O)C(C)(F)[C@@H]1O)Oc1ccccc1 (stereo partly specified),inhibition,"[2]; at 0.5 µM, stronger effect = higher value",-8.8% (inactive)
same,inhibition,"[2]; measured here: combination with BGB IC20, at 0.005 µM",-10.9%
same,inhibition,"[2]; measured here: combination with BGB IC40, at 0.005 µM",-13.1%
same,inhibition,[2]; [17],0.698%
same,inhibition,"[2]; measured here: combination with cisplatin, at 0.5 µM, stronger effect = higher value",-3.91%
same,inhibition,"[2]; measured here: combination with cisplatin, at 5 µM, stronger effect = higher value",-25.1%
same,inhibition,"[3]; BGB combo, at 5 µM",-13.9%
same,inhibition,[3]; at 0.5 µM,-10.3% (inactive)
same,inhibition,"[3]; cisplatin combo, at 5 µM",-30.6%
same,inhibition,[3]; [18],-4.98%
same,inhibition,[3]; [19],-21.3%
same,inhibition,"[3]; single agent, at 5 µM",-29.9%
same,inhibition,"[4]; BGB IC20 combo, at 0.005 µM",-1.44%
same,inhibition,"[4]; BGB IC40 combo, at 0.005 µM",-42.6%
same,inhibition,"[4]; BGB IC40 combo, at 0.05 µM",-35.5%
same,inhibition,[4]; at 0.5 µM,-42.2% (inactive)
same,inhibition,"[4]; cisplatin combo, at 0.05 µM",-40.8%
same,inhibition,"[4]; cisplatin combo, at 0.5 µM",-53.1%
same,inhibition,"[4]; cisplatin combo, at 5 µM",-16.6%
same,inhibition,"[4]; measured here: 5 uM single agent, at 5 µM",-3.56%
same,inhibition,[5]; at 0.5 µM,-22.9% (inactive)
same,inhibition,[5]; [17],-33.4%
same,inhibition,[5]; [20],-43%
same,inhibition,[5]; [21],-63%
same,inhibition,[6]; at 0.5 µM,-9.04% (inactive)
same,inhibition,"[6]; measured here: with BGB IC20, at 0.5 µM",-19.6%
same,inhibition,"[6]; measured here: with BGB IC20, at 5 µM",7.36%
same,inhibition,"[6]; measured here: with cisplatin IC20, at 0.5 µM",-19.1%
same,inhibition,"[6]; measured here: with cisplatin IC20, at 5 µM",-2.79%
same,inhibition,"[6]; single agent, at 5 µM",9.61%
same,inhibition,[7]; at 0.5 µM,-24.2% (inactive)
same,inhibition,"[7]; measured here: combination with BGB at IC20, at 0.5 µM",-7.71%
same,inhibition,"[7]; measured here: combination with cisplatin at IC20, at 0.5 µM",-18.3%
same,inhibition,[8]; at 0.5 µM,-8.35% (inactive)
same,inhibition,"[8]; measured here: combo with BGB at IC20, at 0.5 µM",-6.27%
same,inhibition,"[8]; measured here: combo with cisplatin at IC20, at 0.5 µM",-4.66%
same,inhibition,[9]; at 0.5 µM,-8.12% (inactive)
same,inhibition,"[9]; measured here: inhibition with BGB combination, at 0.05 µM",-21%
same,inhibition,"[9]; measured here: inhibition with cisplatin combination, at 0.05 µM",-18.4%
same,inhibition,[10]; at 0.5 µM,-25.3% (inactive)
same,inhibition,[10]; [20],-17.8%
same,inhibition,[10]; [21],-16.1%
same,inhibition,[11]; at 0.5 µM,-10.8% (inactive)
same,inhibition,"[11]; measured here: BGB combination, at 0.5 µM",-6.58%
same,inhibition,"[11]; measured here: BGB combination, at 5 µM",-5.34%
same,inhibition,"[11]; measured here: cisplatin combination, at 0.5 µM",-21%
same,inhibition,"[11]; measured here: cisplatin combination, at 5 µM",-5.77%
same,inhibition,"[12]; BGB combination, concentration series, at 5 µM",5.64%
same,inhibition,[12]; at 0.5 µM,-2.85% (inactive)
same,inhibition,"[12]; cisplatin combination, concentration series, at 5 µM",12.8%
same,inhibition,[13]; at 0.5 µM,9.43% (inactive)
same,inhibition,"[13]; measured here: combo with BGB IC20, at 0.5 µM",6.4%
same,inhibition,"[13]; measured here: combo with cisplatin IC20, at 0.5 µM",11.7%
same,inhibition,[14]; at 0.5 µM,-25.9% (inactive)
same,inhibition,"[14]; cisplatin combination, at 0.5 µM",-7.08%
same,inhibition,"[14]; cisplatin combination, at 5 µM",2.71%
same,inhibition,"[14]; measured here: BGB IC40 combination 0.05 uM, at 0.05 µM",66.2%
same,inhibition,"[14]; single agent, at 5 µM",3.91%
same,inhibition,[15]; at 0.5 µM,-23.5% (inactive)
same,inhibition,"[15]; cisplatin combo, at 5 µM",-18.9%
same,inhibition,"[15]; measured here: BGB IC40 combination, at 0.05 µM",1.12%
same,inhibition,[15]; [20],19.3%
same,inhibition,"[15]; single agent, at 5 µM",-63.1%
same,inhibition,[16]; at 0.5 µM,-19.7% (inactive)
same,inhibition,[16]; [18],-19.2%
same,inhibition,[16]; [19],-19.9%
same,inhibition,"[16]; single agent, at 0.05 µM",7.91%
same,inhibition,"[16]; single agent, at 5 µM",-24.5%
C=C1C2(C(=O)N3CCCC(COC)C3)CCC(C2)C1(C)C (stereo unspecified),z-score,[1],-0.525 (inactive)
Cc1nsc(NC(=O)NCCC2CCCCCC2)n1,z-score,[1],-1.07 (inactive)
